# For some of these results: Entries with a potency or affinity are not part of this list. The source made the active and inactive calls.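 How the source made its calls, unless noted: active means calcium signal cut by more than 3 SD below the full-agonist control yet still positive, in both repeats and the earlier primary screen; inactive means the rest.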
# What was measured:
# [1] = system: TRPC4 beta (transient receptor potential cation channel C4), mouse; assay: TRPC4 cation channel opening, retest – cell-based, Fluo4 calcium, HEK293 TRPC4beta/mu-opioid, duplicates, 10 µM, confirmation (AID 2426;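 active means fluorescence ratio normalized to control raised more than 50% in primary screen plus both repeat runs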); details: Fluo4 calcium fluorescence, at 10 µM; hits give high values
# [2] = system: transient receptor potential cation channel C4 beta (TRPC4), mouse; assay: TRPC4 cation channel opening, second retest – cell-based, second round, Fluo4, HEK293 TRPC4beta/mu-opioid, 1 µM, confirmation (AID 2461;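 active means primary screen active and over 50% activation in each of two duplicate runs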); details: Fluo4 calcium fluorescence, at 1 µM; hits give high values
# [3] = system: TRPC4 (transient receptor potential cation channel C4 beta), mouse; assay: potentiation of DAMGO EC20 TRPC4 response – cell-based, second round, Fluo-4, HEK293 TRPC4beta/mu-opioid, 1 µM, confirmation (AID 2554;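 active means primary screen hit whose fluorescence ratio, in both repeats, exceeds the weak agonist control mean by 3 SD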); details: DAMGO EC20, Fluo-4 calcium flux, at 1 µM; hits give high values
# [4] = system: TRPC4 beta (transient receptor potential cation channel C4), mouse; assay: potentiation of DAMGO EC20 TRPC4 response – cell-based, Fluo-4, HEK293 TRPC4beta/mu-opioid, confirmation (AID 2555;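 active means primary screen hit whose calcium fluorescence ratio, in both repeats, exceeds the weak agonist control mean by 3 SD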); details: DAMGO EC20, Fluo-4 calcium flux, at 10 µM; hits give high values
# [5] = target: Short transient receptor potential channel 4 (Mus musculus) (UniProt Q9QUQ5); assay: blockers of DAMGO-evoked TRPC4 calcium flux – cell-based, Fluo4, HEK293 TRPC4beta/mu-opioid, confirmation (AID 2636); details: at 10 µM; hits give high values
# Sequence of Short transient receptor potential channel 4 (Mus musculus) (Q9QUQ5 whole entry, looked up): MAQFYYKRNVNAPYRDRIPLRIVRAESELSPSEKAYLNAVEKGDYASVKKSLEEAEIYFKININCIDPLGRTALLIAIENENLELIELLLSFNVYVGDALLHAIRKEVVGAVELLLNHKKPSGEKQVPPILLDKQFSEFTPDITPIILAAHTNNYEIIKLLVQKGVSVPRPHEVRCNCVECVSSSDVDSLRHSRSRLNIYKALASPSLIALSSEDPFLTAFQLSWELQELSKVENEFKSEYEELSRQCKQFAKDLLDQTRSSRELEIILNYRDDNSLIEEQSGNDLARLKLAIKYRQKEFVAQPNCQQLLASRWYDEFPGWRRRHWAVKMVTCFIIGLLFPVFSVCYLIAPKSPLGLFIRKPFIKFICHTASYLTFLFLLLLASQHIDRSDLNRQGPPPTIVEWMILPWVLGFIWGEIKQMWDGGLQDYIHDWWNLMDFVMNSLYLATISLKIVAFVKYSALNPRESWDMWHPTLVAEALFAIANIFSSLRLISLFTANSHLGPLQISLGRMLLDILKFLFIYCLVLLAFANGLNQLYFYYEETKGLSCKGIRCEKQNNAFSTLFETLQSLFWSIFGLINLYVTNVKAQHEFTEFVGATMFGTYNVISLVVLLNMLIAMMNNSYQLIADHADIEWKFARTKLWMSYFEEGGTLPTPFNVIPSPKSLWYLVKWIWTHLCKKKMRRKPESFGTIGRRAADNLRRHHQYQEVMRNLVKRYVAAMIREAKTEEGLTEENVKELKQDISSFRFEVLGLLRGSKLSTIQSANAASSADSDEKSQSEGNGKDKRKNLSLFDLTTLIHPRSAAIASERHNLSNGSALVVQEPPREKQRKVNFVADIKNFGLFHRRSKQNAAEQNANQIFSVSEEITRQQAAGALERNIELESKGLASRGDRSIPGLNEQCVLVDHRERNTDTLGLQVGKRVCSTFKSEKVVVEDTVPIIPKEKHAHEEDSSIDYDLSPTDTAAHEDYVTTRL
# [6] = target: Short transient receptor potential channel 4 (Mus musculus) (UniProt Q9QUQ5); assay: blockers of DAMGO-evoked TRPC4 calcium flux – cell-based, second round, Fluo4, HEK293 TRPC4beta/mu-opioid, 1 µM, confirmation (AID 2637;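 active means calcium signal ratio cut to more than 3 SD under the fully stimulated control mean yet still positive, in both repeats and the primary screen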); details: at 1 µM; hits give high values
# [7] = target: Short transient receptor potential channel 4 (Mus musculus) (UniProt Q9QUQ5); assay: calcium entry via TRPC4 opening agents – cell-based, HEK293 TRPC4/mu-opioid, Fluo-4 calcium, dose response (AID 434937;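 active means primary screen activator hit with a dose response curve and TRPC4 channel activation at any tested dose; inactive means no activation, no dose response, or not a primary hit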)
# [8] = target: Short transient receptor potential channel 4 (Mus musculus) (UniProt Q9QUQ5); assay: potentiation of DAMGO-evoked TRPC4 calcium signal – cell-based, HEK293 TRPC4/mu-opioid, Fluo-4 calcium, EC20 DAMGO, dose response (AID 434941;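 active means earlier screen potentiator hit that boosts the TRPC4 ion channel at some dose, with a dose response; inactive means no potentiation, no dose response, or not a prior hit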;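 further: calcium entry triggered by an EC20 dose of DAMGO at the co-expressed mu-opioid receptor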)
# [9] = target: Short transient receptor potential channel 4 (Mus musculus) (UniProt Q9QUQ5); assay: block of DAMGO-driven TRPC4 calcium entry – cell-based, HEK293 TRPC4/mu-opioid, Fluo-4 calcium, dose response (AID 434942;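 active means primary screen inhibitor hit that blocks the TRPC4 channel at some tested dose, yielding a dose curve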)
# [10] = target: Short transient receptor potential channel 6 (Mus musculus) (UniProt Q61143); assay: TRPC6 blockade by TRPC4 inhibitor hits – cell-based, HEK293, membrane potential dye, duplicate, selectivity assay for TRPC4 inhibitor project, confirmation (AID 434948;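 active means active in primary screen and both duplicates, each dropping signal beyond three positive-control SD with fluorescence still positive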); details: HEK293 TRPC6, membrane potential dye fluorescence, at 10 µM, stimulated with maximal-effect acetylcholine; hits give high values
# Sequence of Short transient receptor potential channel 6 (Mus musculus) (Q61143 whole entry, looked up): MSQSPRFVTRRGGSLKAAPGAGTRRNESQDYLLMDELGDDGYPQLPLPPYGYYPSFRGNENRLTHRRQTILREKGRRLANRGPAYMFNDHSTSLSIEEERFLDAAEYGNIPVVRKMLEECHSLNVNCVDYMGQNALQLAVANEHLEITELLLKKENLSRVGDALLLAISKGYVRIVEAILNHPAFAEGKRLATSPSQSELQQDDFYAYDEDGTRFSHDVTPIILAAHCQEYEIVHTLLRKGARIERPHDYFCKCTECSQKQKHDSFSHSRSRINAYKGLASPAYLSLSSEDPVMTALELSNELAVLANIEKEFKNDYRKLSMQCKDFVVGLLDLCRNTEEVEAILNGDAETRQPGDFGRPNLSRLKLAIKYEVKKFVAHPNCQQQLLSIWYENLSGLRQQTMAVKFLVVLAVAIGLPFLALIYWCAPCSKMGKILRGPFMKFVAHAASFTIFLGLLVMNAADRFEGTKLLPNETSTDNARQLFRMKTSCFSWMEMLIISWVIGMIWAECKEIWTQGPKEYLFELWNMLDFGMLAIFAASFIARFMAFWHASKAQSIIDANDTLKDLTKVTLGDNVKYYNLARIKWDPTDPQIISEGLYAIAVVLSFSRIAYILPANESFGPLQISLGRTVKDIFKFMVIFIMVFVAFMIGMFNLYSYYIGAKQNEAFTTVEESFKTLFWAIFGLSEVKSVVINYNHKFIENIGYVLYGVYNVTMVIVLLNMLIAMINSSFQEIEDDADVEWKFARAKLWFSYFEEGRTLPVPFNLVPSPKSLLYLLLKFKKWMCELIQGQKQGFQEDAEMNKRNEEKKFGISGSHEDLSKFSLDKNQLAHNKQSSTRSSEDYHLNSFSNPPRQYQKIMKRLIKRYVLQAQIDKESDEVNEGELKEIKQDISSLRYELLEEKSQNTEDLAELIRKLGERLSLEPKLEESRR
# [11] = target: Short transient receptor potential channel 6 (Mus musculus) (UniProt Q61143); assay: TRPC6 opening by TRPC4 activator hits – cell-based, HEK293, membrane potential dye, duplicate, selectivity assay for TRPC4 activator project, confirmation (AID 434950;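 active means membrane potential signal rise above negative control mean plus 3 SD in both duplicates, also active in the earlier TRPC4 screen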); details: HEK293 TRPC6, membrane potential fluorescence, at 10 µM; activation: hits give high values; outcome: activation
# [12] = target: Short transient receptor potential channel 6 (Mus musculus) (UniProt Q61143); assay: positive modulators of mouse TRPC6 channel – HEK293 cells, membrane potential dye, duplicate, selectivity assay for TRPC4 potentiator project, confirmation (AID 434952;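 active means compound raising the membrane signal above positive-control mean plus 3 SD in both repeats, and a primary screen hit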); details: HEK293 TRPC6, membrane potential dye fluorescence, at 10 µM, maximal acetylcholine added after compound; hits give high values
# [13] = target: Short transient receptor potential channel 4 (Mus musculus) (UniProt Q9QUQ5); assay: calcium flux activators in TRPC4/5HT1a cells, counter-screen for TRPC4 activator project, cell-based, second counter screen, HEK293 TRPC4/5HT1a, Fluo-4 (AID 434977;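 active means calcium signal rise above buffer-control mean plus 5 SD in both duplicates, and also a hit in the primary screen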); details: Fluo-4 calcium flux, at 10 µM; hits give high values
# [14] = serotonin-gated TRPC4 signal block – cell-based, second counter screen, HEK293 TRPC4/5HT1a, Fluo-4, counter-screen for TRPC4 inhibitor project, confirmation (AID 434978;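 active means primary screen active whose calcium signal fell more than 3 SD beyond the full-serotonin control mean in both duplicate plates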;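 on outcome: serotonin given first at submaximal then at maximal dose after compound preincubation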); details: Fluo-4 calcium flux, at 10 µM, serotonin added to trigger calcium flux; hits give high values
# [15] = system: TRPC4 (mouse), co-expressed with 5HT1a in HEK293; assay: enhancement of serotonin-evoked TRPC4 response – cell-based, second counter screen, HEK293 TRPC4/5HT1a, Fluo-4, counter-screen for TRPC4 potentiator project, confirmation (AID 434979;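 active means signal rise over 3 SD above mean of control wells given weak agonist, in both repeats and first screen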); details: Fluo-4 calcium flux, at 10 µM, serotonin added at its EC20 dose; hits give high values
# [16] = nonspecific calcium rise without TRPC4 – cell-based, HEK293 mu-opioid receptor line, counter-screen for TRPC4 activator project, confirmation (AID 449723;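 active means hit in primary screen, with calcium signal over 5 SD above buffer well mean in both duplicates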;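 further: counter screen cells carry the mu-opioid receptor alone and lack TRPC4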); details: HEK293 mu-opioid cells, Fluo-4 calcium fluorescence, at 10 µM; hits give high values
# [17] = nonspecific potentiation of DAMGO calcium response – cell-based, HEK293 mu-opioid receptor line, counter-screen for TRPC4 allosteric potentiator project, confirmation (AID 449724;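 active means calcium signal rise more than 3 SD above the low-dose agonist control mean, in both duplicate plates and the primary screen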); details: HEK293 mu-opioid receptor cells, Fluo-4 calcium flux, at 10 µM, compound added before EC20 DAMGO stimulus; hits give high values
smiles,measurement,setting,value
CCCCN(C)CCNC(=O)C1CCCN(S(=O)(=O)c2cccc3nsnc23)C1 (stereo not drawn),outcome,[1],inactive
same,outcome,[2],inactive
same,potentiation,[3],11% (active)
same,outcome,[4],inactive
same,outcome,[5],inactive
same,outcome,[6],inactive
same,outcome,[7],inactive
same,outcome,[8],inactive
same,outcome,[9],inactive
same,outcome,[10],inactive
same,outcome,[11],inactive
same,outcome,[12],inactive
same,outcome,[13],inactive
same,outcome,[14],inactive
same,potentiation,[15],7.12% (active)
same,outcome,[16],inactive
same,outcome,[17],inactive
CCCn1c(SCC(=O)N2c3ccccc3Sc3ccccc32)nc2c1c(=O)n(C)c(=O)n2C,outcome,[1],inactive
same,outcome,[2],inactive
same,outcome,[3],inactive
same,potentiation,[4],18% (active)
same,outcome,[5],inactive
same,outcome,[6],inactive
same,outcome,[7],inactive
same,outcome,[8],inactive
same,outcome,[9],inactive
same,outcome,[10],inactive
same,outcome,[11],inactive
same,outcome,[12],inactive
same,outcome,[13],inactive
same,outcome,[14],inactive
same,potentiation,[15],45.1% (active)
same,outcome,[16],inactive
same,outcome,[17],inactive
Cn1c(N2CCC(C(N)=O)CC2)nc2c1c(=O)n(Cc1ccc(Br)cc1)c(=O)n2C,outcome,[1],inactive
same,outcome,[2],inactive
same,outcome,[3],inactive
same,outcome,[4],inactive
same,outcome,[5],inactive
same,outcome,[6],inactive
same,outcome,[7],inactive
same,outcome,[8],inactive
same,outcome,[9],inactive
same,outcome,[10],inactive
same,outcome,[11],inactive
same,outcome,[12],inactive
same,outcome,[13],inactive
same,outcome,[14],inactive
same,outcome,[15],inactive
same,outcome,[16],inactive
same,outcome,[17],inactive
CCNc1nc(NC(C)(C)C)nc(N2CCCC2)n1,outcome,[1],inactive
same,outcome,[2],inactive
same,outcome,[3],inactive
same,outcome,[4],inactive
same,inhibition,[5],77% (active)
same,outcome,[6],inactive
same,outcome,[7],inactive
same,outcome,[8],inactive
same,outcome,[9],inactive
same,outcome,[10],inactive
same,outcome,[11],inactive
same,outcome,[12],inactive
same,outcome,[13],inactive
same,inhibition,[14],41.2% (active)
same,outcome,[15],inactive
same,outcome,[16],inactive
same,outcome,[17],inactive
CSc1ccc2nnc(-c3cccc(F)c3)n2n1,outcome,[1],inactive
same,outcome,[2],inactive
same,outcome,[3],inactive
same,potentiation,[4],43% (active)
same,outcome,[5],inactive
same,outcome,[6],inactive
same,outcome,[7],inactive
same,outcome,[8],inactive
same,outcome,[9],inactive
same,outcome,[10],inactive
same,outcome,[11],inactive
same,outcome,[12],inactive
same,outcome,[13],inactive
same,outcome,[14],inactive
same,potentiation,[15],26.8% (active)
same,outcome,[16],inactive
same,outcome,[17],inactive
CN(C)CCCCOc1cccc(Br)c1,outcome,[1],inactive
same,outcome,[2],inactive
same,outcome,[3],inactive
same,outcome,[4],inactive
same,outcome,[5],inactive
same,outcome,[6],inactive
same,outcome,[7],inactive
same,outcome,[8],inactive
same,outcome,[9],inactive
same,outcome,[10],inactive
same,outcome,[11],inactive
same,outcome,[12],inactive
same,outcome,[13],inactive
same,outcome,[14],inactive
same,potentiation,[15],20% (active)
same,outcome,[16],inactive
same,outcome,[17],inactive
CCN(CC)CCOCCOc1ccc(Cl)c2ccccc12,outcome,[1],inactive
same,outcome,[2],inactive
same,outcome,[3],inactive
same,outcome,[4],inactive
same,outcome,[5],inactive
same,outcome,[6],inactive
same,outcome,[7],inactive
same,outcome,[8],inactive
same,outcome,[9],inactive
same,outcome,[10],inactive
same,outcome,[11],inactive
same,outcome,[12],inactive
same,outcome,[13],inactive
same,outcome,[14],inactive
same,potentiation,[15],11% (active)
same,outcome,[16],inactive
same,outcome,[17],inactive
Cc1ccc(C(C)C)c(OCCCCN2CCNCC2)c1,outcome,[1],inactive
same,outcome,[2],inactive
same,potentiation,[3],11% (active)
same,outcome,[4],inactive
same,outcome,[5],inactive
same,outcome,[6],inactive
same,outcome,[7],inactive
same,outcome,[8],inactive
same,outcome,[9],inactive
same,outcome,[10],inactive
same,outcome,[11],inactive
same,outcome,[12],inactive
same,outcome,[13],inactive
same,outcome,[14],inactive
same,potentiation,[15],23.8% (active)
same,outcome,[16],inactive
same,outcome,[17],inactive
Cc1ccsc1C(=O)OCC(=O)NCCNC(=O)COC(=O)c1sccc1C,outcome,[1],inactive
same,outcome,[2],inactive
same,outcome,[3],inactive
same,outcome,[4],inactive
same,outcome,[5],inactive
same,outcome,[6],inactive
same,outcome,[7],inactive
same,outcome,[8],inactive
same,outcome,[9],inactive
same,outcome,[10],inactive
same,outcome,[11],inactive
same,outcome,[12],inactive
same,outcome,[13],inactive
same,outcome,[14],inactive
same,outcome,[15],inactive
same,outcome,[16],inactive
same,outcome,[17],inactive
CCN1CCN(c2ccc(S(=O)(=O)N3CCCCC3)cc2NC(=O)COc2cc(C)ccc2Cl)CC1,outcome,[1],inactive
same,outcome,[2],inactive
same,outcome,[3],inactive
same,potentiation,[4],16% (active)
same,outcome,[5],inactive
same,outcome,[6],inactive
same,outcome,[7],inactive
same,outcome,[8],inactive
same,outcome,[9],inactive
same,outcome,[10],inactive
same,outcome,[11],inactive
same,outcome,[12],inactive
same,outcome,[13],inactive
same,outcome,[14],inactive
same,potentiation,[15],17.8% (active)
same,outcome,[16],inactive
same,outcome,[17],inactive
OCCNc1nc(Nc2ccccc2)nc2ccccc12,outcome,[1],inactive
same,outcome,[2],inactive
same,outcome,[3],inactive
same,outcome,[4],inactive
same,outcome,[5],inactive
same,outcome,[6],inactive
same,outcome,[7],inactive
same,outcome,[8],inactive
same,outcome,[9],inactive
same,outcome,[10],inactive
same,outcome,[11],inactive
same,outcome,[12],inactive
same,outcome,[13],inactive
same,outcome,[14],inactive
same,outcome,[15],inactive
same,outcome,[16],inactive
same,outcome,[17],inactive
Cn1c(=O)c2c(nc(CN3CCc4ccccc4C3)n2Cc2ccc(F)cc2)n(C)c1=O,outcome,[1],inactive
same,outcome,[2],inactive
same,outcome,[3],inactive
same,outcome,[4],inactive
same,outcome,[5],inactive
same,outcome,[6],inactive
same,outcome,[7],inactive
same,outcome,[8],inactive
same,outcome,[9],inactive
same,outcome,[10],inactive
same,outcome,[11],inactive
same,outcome,[12],inactive
same,outcome,[13],inactive
same,outcome,[14],inactive
same,potentiation,[15],59.5% (active)
same,outcome,[16],inactive
same,outcome,[17],inactive
CCOC(=O)c1cnc(-n2nc(C)cc2C)nc1NC1CCCCC1,outcome,[1],inactive
same,outcome,[2],inactive
same,outcome,[3],inactive
same,outcome,[4],inactive
same,outcome,[5],inactive
same,outcome,[6],inactive
same,outcome,[7],inactive
same,outcome,[8],inactive
same,outcome,[9],inactive
same,outcome,[10],inactive
same,outcome,[11],inactive
same,outcome,[12],inactive
same,outcome,[13],inactive
same,outcome,[14],inactive
same,potentiation,[15],26.3% (active)
same,outcome,[16],inactive
same,outcome,[17],inactive
CC(=O)Oc1ccc(NC(=O)CCC2CCCCC2)c(C(=O)O)c1,outcome,[1],inactive
same,outcome,[2],inactive
same,outcome,[3],inactive
same,outcome,[4],inactive
same,inhibition,[5],68% (active)
same,outcome,[6],inactive
same,outcome,[7],inactive
same,outcome,[8],inactive
same,outcome,[9],inactive
same,outcome,[10],inactive
same,outcome,[11],inactive
same,outcome,[12],inactive
same,outcome,[13],inactive
same,outcome,[14],inactive
same,outcome,[15],inactive
same,outcome,[16],inactive
same,outcome,[17],inactive
